Measured values as given in PubChem BioAssay (NCI).
Compounds without any hit were thinned out: in the full panel of roughly 83,000, 20% have a hit.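 Single-concentration screen, 48 h exposure, 96-well plates. Endpoint: percent growth. Below 10 = active.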 Unmarked numbers belong to inactive results. Activity calls are given as the source filed them.

Assays:
Assay in all cases: NCI-60 one-dose screen, 48 h (100 = growth as untreated, 0 = no growth, -100 = all killed)
Conditions in all cases: 10 µM unless noted
SK-MEL-2 melanoma = system: SK-MEL-2 melanoma
EKVX NSCLC = system: EKVX NSCLC
SN12C renal = system: SN12C renal
UO-31 renal = system: UO-31 renal
TK-10 renal = system: TK-10 renal
ACHN renal = system: ACHN renal
CAKI-1 renal = system: CAKI-1 renal
A498 renal = system: A498 renal
CCRF-CEM leukemia = system: CCRF-CEM leukemia
MOLT-4 leukemia = system: MOLT-4 leukemia

SMILES | growth (SK-MEL-2 melanoma) | growth (EKVX NSCLC) | growth (SN12C renal) | growth (UO-31 renal) | growth (TK-10 renal) | growth (ACHN renal) | growth (CAKI-1 renal) | growth (A498 renal) | growth (CCRF-CEM leukemia) | growth (MOLT-4 leukemia)
COc1ccc(Br)c(C=O)c1 | 104% | 83.2% | 63.9% | 54.1% | 83.7% | 88.9% | 63.9% | 93.4% | 2.55% (active) | 18.9%
O=C(O)CSCC(=O)Nc1cc(C(F)(F)F)ccc1Cl | 111% | 105% | 102% | 84.4% | 110% | 106% | 89.4% | 139% | 101% | 109%
Cn1c(=O)c2[nH]c(CC(=O)O)nc2n(C)c1=O | 105% | 101% | 104% | 93.5% | 102% | 111% | 102% | 98.4% | 106% | 103%
O=[N+]([O-])c1ccc(-c2nc(N(CCO)CCO)c3ccccc3n2)o1 | -62.7% (active) | -32.4% (active) | 4.44% (active) | -40.6% (active) | -14.1% (active) | -14.5% (active) | -28.2% (active) | -77.1% (active) | 21.1% | 12.5%
CC(=O)Oc1c(Cl)cccc1-c1ccccc1 | 98.9% | 103% | 96.6% | 84.8% | 107% | 108% | 98.3% | 96.9% | 101% | 107%
CC(=O)N(C(C)=O)c1ccc(C)cc1 | 106% | 92.6% | 96.1% | 92.4% | 99.1% | 112% | 92.7% | 119% | 106% | 93.9%
COc1cccc(C(=O)O)c1OC | 99.3% | 91.9% | 96.6% | 86.5% | 96.2% | 93% | 97.4% | 97.4% | 107% | 110%
COC1C(=O)CCC2(CO2)C1(O)C1(C)OC1CCC(C)C (stereo not given) | 78.7% | 76.2% | 74.9% | 48.7% | 119% | 72.1% | 71.4% | 113% | 70.4% | 94%
CC(C)C1CCC(C)C(O)C1 (stereo not given) | 94.2% | 102% | 96.3% | 89.3% | 99.2% | 104% | 98% | 92% | 96.1% | 113%
O=S(Cc1ccccc1)/C(=C/NC(=S)Nc1ccccc1)c1ccccc1 (stereo not given) | 104% | 102% | 109% | 81.7% | 119% | 97.2% | 94.8% | 120% | 102% | 103%
Cc1ccc(C2CCCCC2)cc1Br | 99% | 98.9% | 101% | 83.2% | 98.7% | 101% | 90.3% | 88.6% | 103% | 110%
Nc1cc2ccccc2c(O)c1O | 85.3% | 83.4% | -22.3% (active) | 55.2% | 114% | 9.52% (active) | 84.5% | 97.2% | 19.6% | -6.45% (active)
CCOc1ccncc1[N+](=O)[O-] | 104% | 104% | 110% | 99.9% | 104% | 115% | 103% | 121% | 109% | 102%
CC1CC(C)S(=O)(=O)C1 (stereo not given) | 112% | 108% | 108% | 101% | 103% | 103% | 106% | 122% | 101% | 91.3%
CC(=O)C[n+]1ccc(C)cc1Sc1ccccc1C | 127% | 103% | 64.8% | 78.5% | 106% | 97.1% | 102% | 127% | 1.97% (active) | 54.7%
CCCCOC(=O)c1ccccc1O | 161% | 106% | 107% | 99.2% | 115% | 104% | 107% | 129% | -71.6% (active) | 117%
Cc1ccc(C)c(CCO)c1 | 134% | 112% | 99.9% | 93.7% | 99.6% | 107% | 115% | 85.8% | 119% | 113%
C=C(C)COc1ccc(C(C)(C)C)cc1 | 101% | 98.9% | 103% | 95.3% | 97.1% | 105% | 96.2% | 105% | 103% | 111%
O=C(c1ccc(Cl)cc1)N1CCCCC1 | 102% | 98.1% | 92.2% | 93.3% | 91% | 101% | 97.4% | 73.3% | 93.3% | 98.9%
Cc1cc2c(C(C)C)c(O)c(O)c(C=Nc3ccccc3[N+](=O)[O-])c2c(O)c1-c1c(C)cc2c(C(C)C)c(O)c(O)c(C=Nc3ccccc3[N+](=O)[O-])c2c1O | 96.6% | 60.7% | 84.9% | 84% | 84.2% | 83.3% | 88% | 101% | 35% | 26.2%
O=[N+]([O-])c1ccc2[nH]c(=S)n(/C=C(/c3ccc(Cl)cc3Cl)S(=O)(=O)Cc3ccc(Cl)cc3Cl)c2c1 | 102% | 92.9% | 94.6% | 97.2% | 101% | 98.1% | 97.4% | 103% | 103% | 98.3%
Nc1c(O)c(S(=O)(=O)O)c(O)c2c1C(=O)c1ccccc1C2=O | 6.13% (active) | 33.8% | 28.1% | 12.2% | 21.7% | 4.01% (active) | 13.5% | 5.41% (active) | 28% | 5.87% (active)
C/C(O)=C(/C=N\C(=S)Nc1ccc(S(=O)(=O)Nc2nccs2)cc1)C(=O)Nc1ccccc1C | 115% | 101% | 87.5% | 93.2% | 111% | 99.9% | 91.9% | 60.5% | 87.4% | 83.7%
CCNc1ncnc2[nH]ncc12 | 101% | 88.6% | 96.9% | 99.7% | 102% | 98.2% | 93% | 96.9% | 30.1% | 134%
Cc1[nH]c(=S)[nH]c(=O)c1C | 107% | 109% | 106% | 96.4% | 107% | 96.6% | 103% | 110% | 96.9% | 89.3%
COc1nc2ccccc2s1 | 100% | 108% | 99.3% | 73.3% | 111% | 94.6% | 90.5% | 101% | 102% | 103%
N#C/C(=C\NC(=S)N=Nc1c(O)[nH]c2ccccc12)c1nc2ccccc2s1 | 105% | 99.3% | 110% | 79.2% | 140% | 89.6% | 96.2% | 89% | 93.4% | 99.4%
Nc1ccc2ccccc2c1-c1c(N)ccc2ccccc12 | 15.5% | 36.5% | 37% | 40.8% | 34.9% | 38.8% | 28.6% | 14.6% | 12.9% | 17.4%
O=C(NCCc1ccccc1)/C(=C\c1ccc(Cl)cc1Cl)NC(=O)c1ccccc1 | 114% | 96% | 96.1% | 88.5% | 96.6% | 98.9% | 92.9% | 87.5% | 97.9% | 94.7%
Nc1nc2nnc(-c3ccccc3)c(-c3ccccc3)n2n1 | -2.91% (active) | 92.8% | 94.7% | 106% | 121% | 98.1% | 96.2% | 87.4% | 102% | 103%
